From the supplement of paper PMC10849652
Of roughly 8,800 targets only a part is listed; those with a hit were picked by preference. About 0.5% of all pairs of compound and target were hits.

Experiments:
Assay in all cases: log2 fold change, soluble protein after heating vs DMSO (PISA); higher = thermal stabilisation; K562 lysate, 10 uM; active = over 0.2 and 3.5 SD of the protein, either way, in both replicates (recomputed)
[1] = compound: CS(=O)(=O)CCNCc1ccc(-c2ccc3ncnc(Nc4ccc(OCc5cccc(F)c5)c(Cl)c4)c3c2)o1 [lapatinib]
Procedure, shortened: (§1)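 Values give the log-two fold change in thermal stability against solvent controls, from duplicates. Crude K562 extract at 1 mg/mL protein, made by dounce homogenisation in PBS pH 7.4 with 1 mM MgCl2, was treated with 10 μM compound for 30 min. After 3 min heating across 48°C-58°C, aliquots were pooled, adjusted to 0.5% NP-40 at 4°C and centrifuged at 21,000xg for 90 min. The supernatant was measured by TMTpro 16plex LC-MS/MS with channel sums equalised.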

[2] = compound: CS(=O)(=O)N1CCN(Cc2cc3nc(-c4cccc5[nH]ncc45)nc(N4CCOCC4)c3s2)CC1 [pictilisib]
Procedure, shortened: as §1

[3] = compound: C[C@H](C1=CC=C(C=C1)C(=O)NC2=C3C=CNC3=NC=C2)N
Procedure, shortened: as §1

[4] = compound: Cc1cc(Nc2cc(CN3CCOCC3)c3nc(C)c(Cc4ccc(Cl)cc4F)n3n2)n[nH]1 [gandotinib]
Procedure, shortened: as §1

[5] = compound: Cc1ccc(NC(=O)c2ccc(CN3CC[C@H](N(C)C)C3)c(C(F)(F)F)c2)cc1Nc1nccc(-c2cncnc2)n1 [bafetinib]
Procedure, shortened: as §1

[6] = compound: Cc1cccc(CC(=O)N2CCc3c2ccc(-c2cn(C)c4ncnc(N)c24)c3F)n1
Procedure, shortened: as §1

[7] = compound: Cc1cn(-c2cc(NC(=O)c3ccc(C)c(Nc4nccc(-c5cccnc5)n4)c3)cc(C(F)(F)F)c2)cn1 [nilotinib]
Procedure, shortened: as §1

[8] = compound: Cc1nc(Nc2n[nH]c3c2CN(C(=O)N[C@H](CN(C)C)c2ccccc2)C3(C)C)c2sccc2n1
Procedure, shortened: as §1

[9] = compound: Cc1ncc(-c2ccnc(Nc3ccc(S(C)(=O)=O)cc3)n2)n1C(C)C
Procedure, shortened: as §1

[10] = compound: Cn1cncc1[C@@](N)(c1ccc(Cl)cc1)c1ccc2c(c1)c(-c1cccc(Cl)c1)cc(=O)n2C [tipifarnib]
Procedure, shortened: as §1

[11] = compound: NC(=O)c1cnc(N[C@@H]2CCCC[C@@H]2N)nc1Nc1cccc(-n2nccn2)c1
Procedure, shortened: as §1

[12] = compound: NC1(c2ccc(-c3nc4ccn5c(=O)[nH]nc5c4cc3-c3ccccc3)cc2)CCC1
Procedure, shortened: as §1

[13] = compound: C[C@@H](Oc1cc(-c2cnn(C3CCNCC3)c2)cnc1N)c1c(Cl)ccc(F)c1Cl [crizotinib]
Procedure, shortened: as §1

[14] = compound: C[C@H](Nc1ncnc2nc[nH]c12)c1cc2cccc(Cl)c2c(=O)n1-c1ccccc1 [duvelisib]
Procedure, shortened: as §1

[15] = compound: Cc1cc(Nc2cc(N3CCN(C)CC3)nc(Sc3ccc(NC(=O)C4CC4)cc3)n2)n[nH]1 [tozasertib]
Procedure, shortened: as §1

[16] = compound: Cc1ccc(-n2nc(C(C)(C)C)cc2NC(=O)Nc2ccc(OCCN3CCOCC3)c3ccccc23)cc1 [doramapimod]
Procedure, shortened: as §1

[17] = compound: Cc1nc(Nc2ncc(C(=O)Nc3c(C)cccc3Cl)s2)cc(N2CCN(CCO)CC2)n1 [dasatinib]
Procedure, shortened: as §1

[18] = compound: Cn1cc(-c2ccc3c(c2)CCN3C(=O)Cc2cccc(C(F)(F)F)c2)c2c(N)ncnc21
Procedure, shortened: as §1

[19] = compound: Cn1cc(CNCC2CCN(c3ncc(C(=O)NO)cn3)CC2)c2ccccc21 [quisinostat]
Procedure, shortened: as §1

[20] = compound: NC(=O)Nc1cc(-c2cccc(F)c2)sc1C(=O)N[C@H]1CCCNC1
Procedure, shortened: as §1

Measured: log2 fold change

ZYG11A (UniProt Q6WRX3)
inactive: [1] -0.301 | [2] 0.031 | [3] -0.306 | [4] 0.192 | [5] -0.378 | [6] 0.323 | [7] 0.151 | [8] -0.077 | [9] -0.227 | [10] -0.124 | [11] 0.085 | [12] -0.068

VHL (UniProt P40337)
UniProt P40337, sequence (P40337 whole entry, looked up): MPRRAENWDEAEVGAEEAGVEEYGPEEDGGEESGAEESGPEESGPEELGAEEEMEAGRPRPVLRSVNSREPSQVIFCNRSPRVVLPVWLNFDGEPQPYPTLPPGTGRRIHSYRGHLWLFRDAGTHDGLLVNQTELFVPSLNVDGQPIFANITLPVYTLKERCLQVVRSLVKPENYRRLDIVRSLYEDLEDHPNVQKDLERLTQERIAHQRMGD
inactive: [2] -0.003 | [13] 0.017 | [14] 0.148 | [4] -0.08 | [15] 0 | [16] -0.011 | [5] 0.092 | [6] -0.021 | [7] -0.01 | [8] 0.04 | [17] 0 | [9] -0.056 | [18] 0.079 | [19] -0.056 | [10] 0.022 | [20] 0.077 | [12] 0.04
active: [3] -0.538

WEE1 (UniProt P30291)
UniProt P30291, sequence (P30291 whole entry, looked up): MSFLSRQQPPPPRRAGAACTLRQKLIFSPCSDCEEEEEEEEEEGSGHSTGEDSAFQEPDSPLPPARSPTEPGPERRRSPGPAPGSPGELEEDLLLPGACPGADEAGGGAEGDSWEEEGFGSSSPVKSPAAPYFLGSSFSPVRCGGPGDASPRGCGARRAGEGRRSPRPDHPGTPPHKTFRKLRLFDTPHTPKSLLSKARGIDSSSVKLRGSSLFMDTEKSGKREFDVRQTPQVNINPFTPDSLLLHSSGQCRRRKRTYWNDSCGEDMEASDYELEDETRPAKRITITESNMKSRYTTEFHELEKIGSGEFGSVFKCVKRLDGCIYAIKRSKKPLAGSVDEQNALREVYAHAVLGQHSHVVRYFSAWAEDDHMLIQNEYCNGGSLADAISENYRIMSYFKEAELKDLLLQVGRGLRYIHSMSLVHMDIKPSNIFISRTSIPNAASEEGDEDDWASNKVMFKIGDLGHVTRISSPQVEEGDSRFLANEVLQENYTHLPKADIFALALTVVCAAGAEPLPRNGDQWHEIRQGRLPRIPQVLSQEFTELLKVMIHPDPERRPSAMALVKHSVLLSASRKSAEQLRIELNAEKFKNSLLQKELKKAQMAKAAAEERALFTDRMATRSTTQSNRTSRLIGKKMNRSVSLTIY
inactive: [1] -0.034 | [2] -0.047 | [13] -0.141 | [14] 0.033 | [15] 0.011 | [16] 0.183 | [5] 0.068 | [7] -0.002 | [8] 0.001 | [9] -0.033 | [18] -0.002 | [19] -0.069 | [10] -0.007 | [20] 0.223 | [11] -0.106 | [12] -0.044
active: [17] 0.397

WSB1 (UniProt Q9Y6I7)
active: [4] -1.11
inactive: [3] 0.12 | [14] -0.137 | [6] -0.674 | [17] -0.194 | [18] 0.012

WRNIP1 (UniProt Q96S55)
inactive: [1] -0.021 | [2] -0.043 | [13] 0 | [3] 0.054 | [14] 0.012 | [4] -0.047 | [15] 0.022 | [16] 0.001 | [5] -0.043 | [6] 0.045 | [7] -0.008 | [8] 0.002 | [17] -0.018 | [9] -0.05 | [18] 0.066 | [19] -0.035 | [10] -0.02 | [20] 0.053 | [11] -0.008 | [12] -0.001

ZMYM2 (UniProt Q9UBW7)
UniProt Q9UBW7, sequence (Q9UBW7 whole entry, looked up): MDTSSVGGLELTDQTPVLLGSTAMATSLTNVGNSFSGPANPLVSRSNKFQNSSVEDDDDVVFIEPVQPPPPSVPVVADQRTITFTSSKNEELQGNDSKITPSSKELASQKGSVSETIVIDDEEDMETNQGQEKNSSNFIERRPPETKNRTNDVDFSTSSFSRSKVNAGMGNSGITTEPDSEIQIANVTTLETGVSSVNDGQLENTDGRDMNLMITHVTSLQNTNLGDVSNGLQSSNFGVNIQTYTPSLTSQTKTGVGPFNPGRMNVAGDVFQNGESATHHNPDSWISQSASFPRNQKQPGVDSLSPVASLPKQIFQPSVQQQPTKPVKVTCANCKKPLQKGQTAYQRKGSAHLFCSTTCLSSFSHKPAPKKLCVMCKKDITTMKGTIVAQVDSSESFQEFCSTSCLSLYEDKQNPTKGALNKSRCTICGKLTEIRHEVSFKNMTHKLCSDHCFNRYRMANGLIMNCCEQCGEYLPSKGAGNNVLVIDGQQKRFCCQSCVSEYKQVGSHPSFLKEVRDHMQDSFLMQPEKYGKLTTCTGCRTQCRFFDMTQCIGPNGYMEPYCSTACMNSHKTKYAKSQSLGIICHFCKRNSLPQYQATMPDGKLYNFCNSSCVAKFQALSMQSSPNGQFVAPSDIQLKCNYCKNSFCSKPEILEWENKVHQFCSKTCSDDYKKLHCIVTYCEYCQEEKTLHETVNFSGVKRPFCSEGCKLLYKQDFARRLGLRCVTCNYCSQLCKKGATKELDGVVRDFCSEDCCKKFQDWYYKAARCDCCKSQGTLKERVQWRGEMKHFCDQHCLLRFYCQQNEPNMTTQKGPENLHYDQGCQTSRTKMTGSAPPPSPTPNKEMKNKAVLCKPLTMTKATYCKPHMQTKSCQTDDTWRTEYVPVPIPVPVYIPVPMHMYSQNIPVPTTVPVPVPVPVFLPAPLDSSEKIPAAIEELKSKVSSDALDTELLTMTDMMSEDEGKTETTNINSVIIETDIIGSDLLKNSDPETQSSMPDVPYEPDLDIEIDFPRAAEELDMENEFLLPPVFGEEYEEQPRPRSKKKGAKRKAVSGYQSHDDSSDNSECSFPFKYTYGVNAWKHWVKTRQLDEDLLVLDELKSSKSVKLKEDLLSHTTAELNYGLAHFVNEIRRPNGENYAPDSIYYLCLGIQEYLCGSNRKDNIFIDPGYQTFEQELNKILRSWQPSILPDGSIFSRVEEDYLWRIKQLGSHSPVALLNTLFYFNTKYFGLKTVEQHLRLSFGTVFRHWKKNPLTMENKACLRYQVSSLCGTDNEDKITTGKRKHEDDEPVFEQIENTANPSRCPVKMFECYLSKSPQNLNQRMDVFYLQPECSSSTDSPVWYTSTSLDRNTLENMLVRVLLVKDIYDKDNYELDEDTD
inactive: [1] 0.028 | [2] -0.147 | [13] -0.079 | [3] 0.098 | [14] 0.028 | [4] -0.329 | [15] 0.046 | [16] 0.041 | [5] -0.024 | [6] -0.084 | [7] -0.04 | [8] 0.001 | [17] -0.023 | [9] -0.007 | [18] 0.035 | [19] -0.082 | [10] 0.08 | [20] 0.056 | [11] 0.099 | [12] -0.033

ZDHHC17 (UniProt Q8IUH5)
inactive: [1] 0.042 | [13] 0.098 | [14] -0.301 | [4] 0.037 | [15] -0.025 | [16] 0.11 | [6] 0.17 | [7] -0.164 | [8] 0.039 | [17] -0.096 | [9] -0.115 | [18] -0.028 | [19] 0.045 | [10] 0.118 | [20] -0.118 | [11] -0.047
active: [3] -0.778

UNKL (UniProt E9PDK2)
inactive: [2] -0.113 | [13] -0.078 | [14] 0.184 | [15] -0.039 | [16] 0.07 | [5] -0.041 | [17] -0.216 | [18] 0.006 | [19] 0.015 | [20] 0.045

ZSCAN21 (UniProt Q9Y5A6)
UniProt Q9Y5A6, sequence (Q9Y5A6 whole entry, looked up): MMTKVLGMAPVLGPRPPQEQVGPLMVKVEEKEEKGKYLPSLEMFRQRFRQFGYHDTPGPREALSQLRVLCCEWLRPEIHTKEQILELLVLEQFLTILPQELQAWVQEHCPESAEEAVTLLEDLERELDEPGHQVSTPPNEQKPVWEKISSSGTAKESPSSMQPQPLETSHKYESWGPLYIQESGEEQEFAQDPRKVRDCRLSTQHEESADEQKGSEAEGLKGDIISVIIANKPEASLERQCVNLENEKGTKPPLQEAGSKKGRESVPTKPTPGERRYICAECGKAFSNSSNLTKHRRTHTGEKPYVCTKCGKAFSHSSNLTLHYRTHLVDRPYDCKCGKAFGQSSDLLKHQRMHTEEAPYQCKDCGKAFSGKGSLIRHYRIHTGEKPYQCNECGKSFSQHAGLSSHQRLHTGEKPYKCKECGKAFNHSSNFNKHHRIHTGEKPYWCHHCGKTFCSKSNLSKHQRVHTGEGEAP
inactive: [3] -0.131 | [4] -0.108 | [15] -0.001 | [6] 0.068

ZNF845 (UniProt Q96IR2)
inactive: [1] 0.012 | [2] -0.013 | [13] 0.018 | [3] -0.069 | [14] -0.023 | [4] 0.015 | [16] 0.16 | [5] -0.031 | [6] 0.017 | [7] 0 | [8] 0.087 | [17] -0.038 | [9] -0.053 | [18] 0.021 | [19] -0.033 | [10] -0.006 | [20] 0.122 | [11] 0.016 | [12] 0.163

ZSWIM8 isoform 4 (UniProt A7E2V4)
inactive: [2] -0.253 | [13] 0.027 | [3] -0.027 | [14] -0.145 | [4] -0.153 | [15] 0.169 | [16] -0.084 | [5] -0.257 | [6] 0.205 | [7] -0.009 | [8] 0.129 | [17] 0.085 | [9] 0.07 | [18] 0.042 | [19] -0.051 | [10] -0.065 | [20] 0.067 | [12] -0.112

VPS72 (UniProt Q15906)
inactive: [1] 0.025 | [13] 0.005 | [3] -0.099 | [14] 0.001 | [4] 0.031 | [15] 0.059 | [16] -0.023 | [6] 0.136 | [7] 0.029 | [8] 0.032 | [17] -0.054 | [9] 0.05 | [18] 0.073 | [19] 0.005 | [10] 0.088 | [20] 0.05 | [11] -0.03 | [12] -0.036

WIPI2 isoform 6 (UniProt Q9Y4P8)
UniProt Q9Y4P8, sequence (Q9Y4P8 whole entry, looked up): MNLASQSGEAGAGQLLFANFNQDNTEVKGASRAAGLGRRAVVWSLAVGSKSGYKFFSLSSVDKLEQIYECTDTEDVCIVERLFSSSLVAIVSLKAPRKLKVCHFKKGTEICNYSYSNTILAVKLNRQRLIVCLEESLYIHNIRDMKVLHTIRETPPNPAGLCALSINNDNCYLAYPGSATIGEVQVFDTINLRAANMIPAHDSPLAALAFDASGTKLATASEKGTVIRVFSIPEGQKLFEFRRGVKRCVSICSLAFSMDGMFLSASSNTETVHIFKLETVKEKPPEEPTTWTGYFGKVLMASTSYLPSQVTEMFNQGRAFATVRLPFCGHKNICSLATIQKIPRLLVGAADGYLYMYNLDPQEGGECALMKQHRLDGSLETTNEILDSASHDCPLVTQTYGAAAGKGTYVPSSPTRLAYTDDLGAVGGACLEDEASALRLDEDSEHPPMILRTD
inactive: [2] -0.102 | [3] 0.025 | [4] 0.181 | [5] -0.013 | [6] -0.089

ZKSCAN8 (UniProt Q15776)
inactive: [1] 0.08 | [13] -0.151 | [14] 0.068 | [15] -0.014 | [16] 0.082 | [7] 0.05 | [8] 0.015 | [17] -0.096 | [9] -0.03 | [18] 0.026 | [19] -0.134 | [10] 0.101 | [20] 0.005 | [11] -0.029 | [12] -0.064

VASN (UniProt Q6EMK4)
inactive: [14] -0.119 | [15] 0.08 | [17] 0.081 | [18] 0.027 | [12] -0.059

WAS (UniProt P42768)
inactive: [2] -0.027 | [3] -0.16 | [14] -0.194 | [4] -0.057 | [15] -0.127 | [5] -0.065 | [6] 0.103 | [8] -0.102 | [17] 0.095 | [9] 0.318 | [18] 0.129 | [10] -0.064 | [12] 0.025
active: [7] 0.636

ZNF281 (UniProt Q9Y2X9)
UniProt Q9Y2X9, sequence (Q9Y2X9 whole entry, looked up): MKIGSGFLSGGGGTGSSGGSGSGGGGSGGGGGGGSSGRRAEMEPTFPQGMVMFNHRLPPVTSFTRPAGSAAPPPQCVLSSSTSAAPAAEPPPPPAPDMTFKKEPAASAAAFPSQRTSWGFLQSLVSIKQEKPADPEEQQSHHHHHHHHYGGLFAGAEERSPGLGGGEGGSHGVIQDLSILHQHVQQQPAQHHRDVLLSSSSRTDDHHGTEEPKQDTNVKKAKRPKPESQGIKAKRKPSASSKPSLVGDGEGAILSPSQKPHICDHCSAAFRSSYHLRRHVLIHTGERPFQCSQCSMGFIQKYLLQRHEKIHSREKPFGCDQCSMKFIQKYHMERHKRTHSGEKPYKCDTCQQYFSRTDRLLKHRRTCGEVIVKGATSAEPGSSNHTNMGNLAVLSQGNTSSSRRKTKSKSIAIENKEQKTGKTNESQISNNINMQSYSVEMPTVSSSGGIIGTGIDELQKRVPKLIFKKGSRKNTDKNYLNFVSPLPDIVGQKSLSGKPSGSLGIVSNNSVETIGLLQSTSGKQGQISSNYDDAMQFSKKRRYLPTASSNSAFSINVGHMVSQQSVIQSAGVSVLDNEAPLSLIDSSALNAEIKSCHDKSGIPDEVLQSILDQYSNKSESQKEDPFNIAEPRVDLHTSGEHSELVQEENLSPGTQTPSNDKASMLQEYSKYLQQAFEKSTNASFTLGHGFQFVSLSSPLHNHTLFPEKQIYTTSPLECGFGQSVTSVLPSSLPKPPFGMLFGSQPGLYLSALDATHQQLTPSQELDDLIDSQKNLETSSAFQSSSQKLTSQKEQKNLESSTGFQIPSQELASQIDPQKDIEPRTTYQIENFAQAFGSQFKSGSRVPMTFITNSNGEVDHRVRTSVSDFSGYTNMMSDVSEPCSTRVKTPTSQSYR
inactive: [13] 0.003 | [14] 0.029 | [16] 0.02 | [17] -0.041 | [18] 0.031 | [19] 0.151 | [20] -0.028 | [12] 0.02

ZNF644 (UniProt Q9H582)
inactive: [2] -0.133 | [13] -0.026 | [3] 0.04 | [14] -0.069 | [4] -0.015 | [15] 0.015 | [16] 0.037 | [5] -0.165 | [6] 0.086 | [7] -0.062 | [8] 0.153 | [17] 0.066 | [9] 0.017 | [18] -0.061 | [19] -0.026 | [10] -0.012 | [20] 0.058 | [12] -0.167

ZNF593 (UniProt O00488)
inactive: [1] -0.114 | [2] 0.078 | [13] 0.113 | [3] -0.087 | [14] 0.089 | [4] 0.016 | [15] 0.047 | [16] 0.033 | [5] 0.059 | [6] 0.045 | [17] 0.125 | [18] -0.042 | [19] 0.02 | [20] 0.063 | [11] 0.295 | [12] 0.03

XPOT (UniProt F5GYW6)
inactive: [1] -0.115 | [11] -0.192

URGCP (UniProt Q8TCY9)
UniProt Q8TCY9, sequence (Q8TCY9 whole entry, looked up): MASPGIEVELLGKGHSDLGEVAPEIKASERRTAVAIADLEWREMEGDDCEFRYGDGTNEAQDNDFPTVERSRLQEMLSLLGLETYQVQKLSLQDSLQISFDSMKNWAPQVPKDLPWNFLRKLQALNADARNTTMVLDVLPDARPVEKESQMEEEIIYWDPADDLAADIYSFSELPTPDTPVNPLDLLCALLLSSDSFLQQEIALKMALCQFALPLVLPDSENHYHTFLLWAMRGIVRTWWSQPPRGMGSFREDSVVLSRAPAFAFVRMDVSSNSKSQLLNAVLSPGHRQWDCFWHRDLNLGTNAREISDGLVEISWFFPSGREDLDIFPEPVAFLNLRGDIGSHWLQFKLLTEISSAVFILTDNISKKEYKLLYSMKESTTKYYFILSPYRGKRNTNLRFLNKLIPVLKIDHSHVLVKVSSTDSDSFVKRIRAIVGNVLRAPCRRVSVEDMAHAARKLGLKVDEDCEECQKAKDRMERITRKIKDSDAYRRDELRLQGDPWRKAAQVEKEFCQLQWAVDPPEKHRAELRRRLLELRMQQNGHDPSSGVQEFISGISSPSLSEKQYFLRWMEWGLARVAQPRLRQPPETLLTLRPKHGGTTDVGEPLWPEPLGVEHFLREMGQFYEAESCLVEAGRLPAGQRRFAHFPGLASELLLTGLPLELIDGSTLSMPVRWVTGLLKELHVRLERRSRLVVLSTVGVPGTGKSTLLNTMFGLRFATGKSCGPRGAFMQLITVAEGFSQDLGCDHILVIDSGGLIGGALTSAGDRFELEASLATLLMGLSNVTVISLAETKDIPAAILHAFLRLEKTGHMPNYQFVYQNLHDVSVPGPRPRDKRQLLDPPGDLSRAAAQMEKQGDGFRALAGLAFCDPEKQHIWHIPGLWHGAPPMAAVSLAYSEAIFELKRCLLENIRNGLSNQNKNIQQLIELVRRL
inactive: [2] -0.025 | [14] 0.158 | [5] -0.137 | [7] 0.028 | [8] 0.079 | [17] -0.204 | [9] -0.04 | [18] -0.145 | [10] -0.008

ZNF146 (UniProt Q15072)
inactive: [14] -0.018 | [17] -0.028 | [18] 0.188

UNC13A (UniProt Q9UPW8)
inactive: [3] -1.52 | [4] 0.331 | [6] 0.481 | [7] 0.114 | [8] 0.046 | [9] 0.165 | [10] 0.064 | [12] -0.048
